The sample as a whole holds a higher share of the strongest signals than the screen did.
Legend:
Test in all cases: glycan array binding signal (z-score within array); higher = stronger binding
Conditions in all cases: glycan notation: IUPAC condensed, linker removed
[1] = molecular target: Fuc(a1-2)Gal(b1-3)GalNAc(b1-3)Gal
Outline: (§1)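 The Consortium for Functional Glycomics database supplied 3228 glycan arrays, of which those lacking an available protein sequence were dropped. The binding signal, a within-array Z-score, was averaged across arrays of the same protein sequence and across linkers. Negative scores can be read as non-binding.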

[2] = molecular target: Fuc(a1-2)Gal(b1-3)GlcNAc(b1-3)[Gal(b1-4)GlcNAc(b1-6)]Gal(b1-4)Glc
Outline: as §1

[3] = molecular target: Fuc(a1-2)Gal(b1-3)GlcNAc6S
Outline: as §1

[4] = molecular target: Fuc(a1-2)Gal(b1-4)GlcNAc(b1-2)[Fuc(a1-2)Gal(b1-4)GlcNAc(b1-4)]Man(a1-3)[Fuc(a1-2)Gal(b1-4)GlcNAc(b1-2)Man(a1-6)]Man(b1-4)GlcNAc(b1-4)GlcNAc
Outline: as §1

[5] = molecular target: Fuc(a1-2)Gal6S(b1-3)GlcNAc
Outline: as §1

[6] = molecular target: Fuc(a1-2)[Gal(a1-3)]Gal(b1-3)GlcNAc
Outline: as §1

[7] = molecular target: Fuc(a1-2)[GalNAc(a1-3)]Gal(b1-4)GlcNAc(b1-3)Gal(b1-4)GlcNAc
Outline: as §1

[8] = molecular target: Fuc(a1-3)[Gal(b1-4)]GlcNAc(b1-2)Man(a1-3)[Fuc(a1-3)[Gal(b1-4)]GlcNAc(b1-2)Man(a1-6)]Man(b1-4)GlcNAc(b1-4)GlcNAc
Outline: as §1

[9] = molecular target: Fuc(a1-3)[GalNAc(b1-4)]GlcNAc
Outline: as §1

Fuc(a1-4)GlcNAc = molecular target: Fuc(a1-4)GlcNAc
Outline: as §1

Gal(a1-3)Gal = molecular target: Gal(a1-3)Gal
Outline: as §1

[10] = molecular target: Gal(a1-3)Gal(b1-3)GlcNAc(b1-3)GalNAc
Outline: as §1

[11] = molecular target: Gal(a1-3)Gal(b1-4)[Fuc(a1-3)]GlcNAc
Outline: as §1

Gal(a1-4)Gal(b1-4)GlcNAc = molecular target: Gal(a1-4)Gal(b1-4)GlcNAc
Outline: as §1

Gal(b1-3)GalNAc(b1-3)Gal = molecular target: Gal(b1-3)GalNAc(b1-3)Gal
Outline: as §1

[12] = molecular target: Gal(b1-3)GalNAc(b1-4)Gal(b1-4)Glc
Outline: as §1

[13] = molecular target: Gal(b1-3)GalNAc(b1-4)[Neu5Ac(a2-3)]Gal(b1-4)Glc
Outline: as §1

[14] = molecular target: Gal(b1-3)GlcNAc(a1-6)Gal(b1-4)GlcNAc
Outline: as §1

[15] = molecular target: Gal(b1-3)GlcNAc(b1-2)Man(a1-3)[Gal(b1-3)GlcNAc(b1-2)Man(a1-6)]Man(b1-4)GlcNAc(b1-4)GlcNAc
Outline: as §1

[16] = molecular target: Gal(b1-3)GlcNAc(b1-2)Man(a1-3)[Gal(b1-3)GlcNAc(b1-2)Man(a1-6)]Man(b1-4)GlcNAc(b1-4)[Fuc(a1-6)]GlcNAc
Outline: as §1

[17] = molecular target: Gal(b1-3)GlcNAc(b1-6)[Gal(b1-3)]GalNAc
Outline: as §1

[18] = molecular target: Gal(b1-3)[Neu5Ac(b2-6)]GalNAc
Outline: as §1

Gal(b1-4)GlcNAc = molecular target: Gal(b1-4)GlcNAc
Outline: as §1

[19] = molecular target: Gal(b1-4)GlcNAc(b1-2)Man(a1-3)[Man(a1-6)]Man(b1-4)GlcNAc(b1-4)GlcNAc
Outline: as §1

[20] = molecular target: Gal(b1-4)GlcNAc(b1-2)[Gal(b1-4)GlcNAc(b1-4)]Man(a1-3)[GlcNAc(b1-4)][Gal(b1-4)GlcNAc(b1-2)[Gal(b1-4)GlcNAc(b1-6)]Man(a1-6)]Man(b1-4)GlcNAc(b1-4)GlcNAc
Outline: as §1

[21] = molecular target: Gal(b1-4)GlcNAc(b1-3)Gal(b1-4)GlcNAc(b1-3)Gal(b1-4)GlcNAc(b1-3)Gal(b1-4)GlcNAc(b1-3)Gal(b1-4)GlcNAc(b1-2)Man(a1-3)[Gal(b1-4)GlcNAc(b1-3)Gal(b1-4)GlcNAc(b1-3)Gal(b1-4)GlcNAc(b1-3)Gal(b1-4)GlcNAc(b1-3)Gal(b1-4)GlcNAc(b1-2)Man(a1-6)]Man(b1-4)GlcNAc(b1-4)[Fuc(a1-6)]GlcNAc
Outline: as §1

[22] = molecular target: Gal3S(b1-4)[Fuc(a1-3)]GlcNAc
Outline: as §1

GalNAc(a1-3)GalNAc = molecular target: GalNAc(a1-3)GalNAc
Outline: as §1

[23] = molecular target: GalNAc(a1-3)GalNAc(b1-3)Gal(a1-4)Gal(b1-4)GlcNAc
Outline: as §1

GlcA(b1-3)Gal = molecular target: GlcA(b1-3)Gal
Outline: as §1

[24] = molecular target: GlcNAc(a1-4)Gal(b1-4)GlcNAc
Outline: as §1

[25] = molecular target: GlcNAc(b1-2)[GlcNAc(b1-4)]Man(a1-3)[GlcNAc(b1-2)Man(a1-6)]Man(b1-4)GlcNAc(b1-4)GlcNAc
Outline: as §1

B1: UDA (Urtica dioica), P11218 (protein)
chain: MMMRFLSAVVIMSSAMAVGLVSAQRCGSQGGGGTCPALWCCSIWGWCGDSEPYCGRTCENKCWSGERSDHRCGAAVGNPPCGQDRCCSVHGWCGGGNDYCSGSKCQYRCSSSVRGPRVALSGNSTANSIGNVVVTEPLFDQMFSHRKDCPSQGFYSYHSFLVAAESFPAFGTIGDVATRKREVAAFLAHISQATSGERSDVENPHAWGLCHINTTTVTENDFCTSSDWPCAAGKKYSPRGPIQLTHNFNYGLAGQAIGEDLIQNPDLVEKDPIISFKTALWFWMSQHDNKPSCHDIVLNANSAANRIPNKGVIGNIISRAFGHDDFAVRSSSIGFYKRYCDMLGVSYGHDLKYWFDNTPSSEFQRIQMRVAA
Q: Which results are given for B1?
A: glycan array binding signal (z-score) [1]: -0.215; glycan array binding signal (z-score) [2]: -0.109; glycan array binding signal (z-score) [3]: -0.182; glycan array binding signal (z-score) [4]: -0.161; glycan array binding signal (z-score) [5]: -0.184; glycan array binding signal (z-score) [6]: -0.167; glycan array binding signal (z-score) [7]: -0.054; glycan array binding signal (z-score) [8]: -0.165; glycan array binding signal (z-score) [9]: -0.172; glycan array binding signal (z-score) (Fuc(a1-4)GlcNAc): -0.178; glycan array binding signal (z-score) (Gal(a1-3)Gal): -0.189; glycan array binding signal (z-score) [10]: -0.177; glycan array binding signal (z-score) [11]: -0.183; glycan array binding signal (z-score) (Gal(a1-4)Gal(b1-4)GlcNAc): -0.101; glycan array binding signal (z-score) (Gal(b1-3)GalNAc(b1-3)Gal): -0.178; glycan array binding signal (z-score) [12]: -0.186; glycan array binding signal (z-score) [13]: -0.189; glycan array binding signal (z-score) [14]: -0.166; glycan array binding signal (z-score) [15]: 0.04; glycan array binding signal (z-score) [16]: -0.156; glycan array binding signal (z-score) [17]: -0.177; glycan array binding signal (z-score) [18]: -0.187; glycan array binding signal (z-score) (Gal(b1-4)GlcNAc): 0.006; glycan array binding signal (z-score) [19]: 4.63; glycan array binding signal (z-score) [20]: -0.17; glycan array binding signal (z-score) [21]: 1.52; glycan array binding signal (z-score) [22]: -0.184; glycan array binding signal (z-score) (GalNAc(a1-3)GalNAc): -0.191; glycan array binding signal (z-score) [23]: -0.177; glycan array binding signal (z-score) (GlcA(b1-3)Gal): -0.173; glycan array binding signal (z-score) [24]: 0.188; glycan array binding signal (z-score) [25]: 0.083

Reference: the supplement of paper PMC8728848
